Results on 103 sequences are retold here after PMC10668032, “Altered binding affinity of SIX1-Q177R correlates with enhanced WNT5A and WNT pathway effector expression in Wilms tumor”.

Whole data set: some 33,000 sequences, median “e-score” near -0.053, cut for the highest 2% near 0.38. What follows is part of a selection rich in the highest values, with near analogues and random picks from the rest.

For this experiment, the target named is T1, SIX1 homeodomain (reference allele) (human, UniProt Q15475 108-198).
T1 sequence: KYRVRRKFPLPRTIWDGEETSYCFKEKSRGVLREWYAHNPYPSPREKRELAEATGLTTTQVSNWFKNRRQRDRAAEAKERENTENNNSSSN
In words: universal protein binding microarray; Universal all-10-mer PBM (8x60K, AMADID 030236), 300 nM GST-tagged protein, Alexa Fluor 488 anti-GST; buffer, salt, pH and temperature not stated (as in Berger); high values mean tight binding. The note with it: protein: ivt; tags: N-terminal GST; dsDNA, one strand shown. In outline:
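Binding of GST-tagged homeodomains is given as 8-mer E-scores from the Universal PBM Analysis Suite. The proteins were produced by in vitro transcription/translation, quantified by anti-GST western blot against a recombinant GST standard curve, and applied in duplicate at 300 nM final concentration to universal 'all 10-mer' protein binding microarrays (8×60K format).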
On to GGTATAAA, for which the binding signal turned out to be 0.286 ± 0.0691 E-score.

In the case of AGACGGAT, the binding signal is 0.402 ± 0.0158 E-score.

ATATGGTC: the binding signal was determined as 0.277 ± 0.0141 E-score.

Consider CAGATACC, for which the binding signal is 0.433 ± 0.00544 E-score.

Turning to ATCAGCTG, the binding signal was found to be 0.154 ± 0.0485 E-score.

Take CCGGTATC: the binding signal was 0.465 ± 0.014 E-score.

Regarding CATAACAC, the binding signal was 0.161 ± 0.0101 E-score.

As for CTCAGATA, the binding signal is 0.31 ± 0.032 E-score.

For GATATCCA, the binding signal amounted to 0.452 ± 0.0127 E-score.

ATACCAGG: the binding signal came out at 0.3772 ± 0.00332 E-score.

Regarding GCATCGGA, the binding signal stood at 0.161 ± 0.101 E-score.

Take CGCAGATC: the binding signal turned out to be 0.214 ± 0.00241 E-score.

For GATACACA, the binding signal was determined as 0.3539 ± 0.00325 E-score.

For ACCGGTAT, the binding signal was determined as 0.37 ± 0.0044 E-score.

For CTAGACAC, the binding signal was determined as 0.158 ± 0.012 E-score.

Consider CGTGTATC, for which the binding signal worked out at 0.404 ± 0.0303 E-score.

On to ATACTTAC, for which the binding signal was found to be 0.218 ± 0.0954 E-score.

ATATTAGG: the binding signal is 0.257 ± 0.0151 E-score.

Regarding CTGAGATC, the binding signal was determined as 0.253 ± 0.0174 E-score.

On to CCATGATC, for which the binding signal was found to be 0.293 ± 0.0102 E-score.

Take GGATAGCC: the binding signal worked out at 0.3501 ± 0.00233 E-score.

As for ATAGCGGA, the binding signal amounted to 0.227 ± 0.0403 E-score.

Regarding ATCATTTA, the binding signal came to 0.193 ± 0.0974 E-score.

As to GAAGGATC, the binding signal is 0.39 ± 0.012 E-score.

With ATCGCCCG, the binding signal was determined as 0.198 ± 0.0602 E-score.

Take CTGGAATC: the binding signal is 0.158 ± 0.0574 E-score.

Take CGGGCTCA: the binding signal was 0.2 ± 0.0586 E-score.

As to ATGATCCA, the binding signal is 0.391 ± 0.0192 E-score.

In the case of AGGATACT, the binding signal turned out to be 0.364 ± 0.0424 E-score.

For the sequence CGATCATA, the binding signal worked out at 0.276 ± 0.0116 E-score.

Consider GATATGCA, for which the binding signal came to 0.4032 ± 0.00302 E-score.

CGGGTGGA: the binding signal came to 0.236 ± 0.0891 E-score.

Take AATATCAA: the binding signal is 0.225 ± 0.165 E-score.

On to ATACCGCG, for which the binding signal worked out at 0.377 ± 0.0129 E-score.

With CATATAGC, the binding signal is 0.162 ± 0.0222 E-score.

As for ATACTCGC, the binding signal amounted to 0.34 ± 0.069 E-score.

Turning to AATGTATC, the binding signal came to 0.363 ± 0.0137 E-score.

Turning to GCCGGATA, the binding signal amounted to 0.409 ± 0.0137 E-score.

As for AAGGGATA, the binding signal worked out at 0.37 ± 0.0084 E-score.

For GACACCAC, the binding signal was 0.439 ± 0.0198 E-score.

For the sequence ACATATTA, the binding signal was 0.161 ± 0.0413 E-score.

Regarding CACACCAG, the binding signal is 0.156 ± 0.0892 E-score.

In the case of AGCTATCA, the binding signal came out at 0.313 ± 0.116 E-score.

In the case of GTATTGAA, the binding signal turned out to be 0.213 ± 0.0401 E-score.

In the case of ATCGCTGG, the binding signal was found to be 0.23 ± 0.00422 E-score.

Consider AGATCCGA, for which the binding signal was found to be 0.276 ± 0.0275 E-score.

Turning to ACACCGCA, the binding signal came to 0.351 ± 0.043 E-score.

For GCGATCTA, the binding signal was determined as 0.218 ± 0.0326 E-score.

On to ATCATGCA, for which the binding signal came to 0.225 ± 0.0116 E-score.

Take ATCCGAAT: the binding signal amounted to 0.313 ± 0.0137 E-score.

Consider AGTATCAG, for which the binding signal stood at 0.46 ± 0.0186 E-score.

Take ATGCACTA: the binding signal was 0.159 ± 0.065 E-score.

Consider AAGATACC, for which the binding signal was 0.426 ± 0.0219 E-score.

Consider CCAAGATC, for which the binding signal is 0.22 ± 0.0354 E-score.

In the case of ACCCGGAA, the binding signal came out at 0.184 ± 0.00414 E-score.

Regarding TAAGATCA, the binding signal was 0.293 ± 0.0543 E-score.

On to CCGGACAC, for which the binding signal was determined as 0.192 ± 0.0231 E-score.

Regarding CCTGTATC, the binding signal worked out at 0.365 ± 0.02 E-score.

In the case of GATCAGCA, the binding signal is 0.235 ± 0.00865 E-score.

Regarding GCAGATCA, the binding signal was determined as 0.369 ± 0.0161 E-score.

For the sequence GATATTAC, the binding signal was 0.319 ± 0.0605 E-score.

As to ACACCATG, the binding signal amounted to 0.306 ± 0.0191 E-score.

In the case of AGATCAGA, the binding signal was determined as 0.215 ± 0.0541 E-score.

In the case of AGTATATA, the binding signal worked out at 0.306 ± 0.0599 E-score.

ATAGTGAT: the binding signal was 0.32 ± 0.0209 E-score.

Turning to ATCTCACA, the binding signal is 0.293 ± 0.0554 E-score.

Take AAGGGTAT: the binding signal amounted to 0.41 ± 0.0209 E-score.

In the case of AGTCATAT, the binding signal came to 0.257 ± 0.0554 E-score.

In the case of GTGATCAA, the binding signal is 0.236 ± 0.0408 E-score.

As for GATCCCAC, the binding signal came out at 0.379 ± 0.0379 E-score.

In the case of CCTGATAC, the binding signal is 0.4721 ± 0.0017 E-score.

Take CATATTAG: the binding signal stood at 0.191 ± 0.0531 E-score.

On to ATCGATTC, for which the binding signal was found to be 0.2 ± 0.0315 E-score.

CGGATCCC: the binding signal stood at 0.399 ± 0.0592 E-score.

Consider ATATACTG, for which the binding signal was 0.299 ± 0.0355 E-score.

Turning to CCGGAATA, the binding signal was found to be 0.162 ± 0.00262 E-score.

Take CGGATTCC: the binding signal is 0.247 ± 0.00447 E-score.

Consider CAGGTATA, for which the binding signal came out at 0.276 ± 0.0442 E-score.

Turning to GATAGTAA, the binding signal was found to be 0.221 ± 0.00274 E-score.

As to CGATCGCC, the binding signal worked out at 0.257 ± 0.026 E-score.

In the case of CTGATACA, the binding signal turned out to be 0.404 ± 0.00574 E-score.

For CTGGTGTA, the binding signal is 0.313 ± 0.0189 E-score.

For the sequence TAATCCTA, the binding signal was 0.215 ± 0.0252 E-score.

With CAATCCGC, the binding signal was found to be 0.29 ± 0.0084 E-score.

In the case of ATCAGGCG, the binding signal is 0.25 ± 0.0206 E-score.

Consider AGATCGGC, for which the binding signal stood at 0.216 ± 0.0174 E-score.

As for ATGGTCTC, the binding signal turned out to be 0.153 ± 0.0473 E-score.

Consider ATCTCAAT, for which the binding signal is 0.183 ± 0.0808 E-score.

In the case of AGTTGTAT, the binding signal is 0.215 ± 0.0407 E-score.

With ACTATATA, the binding signal was determined as 0.247 ± 0.0141 E-score.

As to AAATATCT, the binding signal stood at 0.157 ± 0.0748 E-score.

On to GATTATGC, for which the binding signal stood at 0.265 ± 0.0543 E-score.

ACACCCAG: the binding signal was 0.278 ± 0.0263 E-score.

As to TATACTCA, the binding signal worked out at 0.192 ± 0.0629 E-score.

Turning to TCTCATAA, the binding signal was 0.161 ± 0.0418 E-score.

For CGGGATAC, the binding signal was 0.408 ± 0.0263 E-score.

Regarding CGACACTC, the binding signal was 0.177 ± 0.0347 E-score.

For ACACCACT, the binding signal was 0.378 ± 0.0238 E-score.

Consider ATCATAAG, for which the binding signal amounted to 0.286 ± 0.0333 E-score.

Consider ACACCGTA, for which the binding signal stood at 0.344 ± 0.0258 E-score.

Consider AGATCACA, for which the binding signal was 0.255 ± 0.00822 E-score.

As to TAATATTA, the binding signal was 0.161 ± 0.0729 E-score.

For AGCGGATG, the binding signal stood at 0.154 ± 0.049 E-score.
